Laboratory results from PubChem BioAssay AID690 (Sanford-Burnham Center for Chemical Genomics, 2007).
The whole screen tested about 96,000 compounds, of which about 80 (0.08%) were called active. The rule behind the calls is not given here. Not all results are given here. Entries with a potency or affinity are not part of this list.

Each molecule was assayed against Alkaline phosphatase, placental type (Homo sapiens) (UniProt P05187) (assay: inhibition of human placental alkaline phosphatase – biochemical, luminescence, HTS (AID 690)). Settings: purified PLAP, luminescent substrate; at 20 µM; hits give high values.
Sequence of Alkaline phosphatase, placental type (Homo sapiens) (P05187 whole entry, looked up): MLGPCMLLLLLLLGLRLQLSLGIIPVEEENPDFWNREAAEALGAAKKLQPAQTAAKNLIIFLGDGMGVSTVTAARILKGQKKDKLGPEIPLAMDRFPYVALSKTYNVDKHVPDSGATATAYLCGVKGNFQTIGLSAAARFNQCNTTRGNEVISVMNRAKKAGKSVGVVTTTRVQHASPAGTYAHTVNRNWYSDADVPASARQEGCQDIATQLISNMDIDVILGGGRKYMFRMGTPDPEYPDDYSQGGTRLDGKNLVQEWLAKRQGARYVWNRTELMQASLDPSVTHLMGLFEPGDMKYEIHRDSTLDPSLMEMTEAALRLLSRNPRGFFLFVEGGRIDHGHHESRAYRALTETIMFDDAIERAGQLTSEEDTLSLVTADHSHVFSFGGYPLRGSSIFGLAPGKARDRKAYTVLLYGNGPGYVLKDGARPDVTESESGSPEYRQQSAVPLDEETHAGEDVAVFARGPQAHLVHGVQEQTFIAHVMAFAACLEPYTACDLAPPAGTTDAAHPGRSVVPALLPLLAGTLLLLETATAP

inhibition, inactive:
Cc1ccc(C)c(NC(=S)NC(NC(=O)N(C)C)C(Cl)(Cl)Cl)c1 (configuration not stated) -58%, Cc1ccc(NC(=S)NC(NC(=O)Cc2cccc3ccccc23)C(Cl)(Cl)Cl)cc1 (configuration not stated) 36.5%, Cc1nc(N2CCN(S(=O)(=O)c3ccccc3)CC2)c2c3c(sc2n1)CC(C)CC3 (configuration not stated) -34.1%, O=C1c2ccc3c4c(ccc(c24)C(=O)N1Cc1cccnc1)C(=O)N(Cc1cccnc1)C3=O 4.9%, CC(O)CNc1nc2c(c(=O)n(C)c(=O)n2C)n1C/C=C/c1ccccc1 (configuration not stated) -20.9%, CCN1C(=O)/C(=C2\C=Cc3ccccc3N2CC)SC1=S 23.5%, CCCN1/C(=C2/SC(=S)N(CC)C2=O)C=Cc2ccccc21 11.9%, CCn1ncc(Br)c1C(=O)N(C)C12CC3CC(CC(C3)C1)C2 -9.1%, CN(CCNC(=O)c1cccc(N2CCCC2=O)c1)Cc1ccccc1 -40.3%, O=C1Nc2ccccc2/C1=N\N=C\C1=C(N2CCOCC2)C(=C\c2ccccc2)/CC1 -12.2%, O=P(C1=C(N2CCOCC2)/C(=C\c2ccccc2)CC1)(N1CCOCC1)N1CCOCC1 -69.4%, O=C(O)c1c(Cl)c(Cl)c(Cl)c(Cl)c1C(=O)N1CCCC1 -10.8%, CCOCC(O)CSCc1ccc(Cl)cc1 (configuration not stated) -5%, COc1ccc(CNC(=O)c2ccc(-c3ccccc3)cc2)cc1 6.9%, Fc1ccccc1CSc1nnnn1-c1ccc2c(c1)OCO2 13.8%, Fc1cccc(Cl)c1CSc1nnnn1-c1ccc2c(c1)OCO2 22.7%, CCOC(=O)CC(=O)CSc1nc2c(cc1C#N)CCC2 0%, CC(C)NS(=O)(=O)c1ccc(OCC(=O)NCc2ccccc2)cc1 -1.7%, O=C1C2C3C=CC(C3)C2C(=O)N1c1n[nH]c(CCc2ccccc2)n1 (configuration not stated) 30%, O=C1C2CC=CCC2C(=O)N1c1n[nH]c(CCc2ccccc2)n1 (configuration not stated) -20.2%, O=C1C2CC=CCC2C(=O)N1c1n[nH]c(Cc2ccccc2)n1 (configuration not stated) 62.3%, O=C1C2C3C=CC(C3)C2C(=O)N1c1cccnc1 (configuration not stated) 15.9%, O=C1C2C3C=CC(C3)C2C(=O)N1Cc1cccnc1 (configuration not stated) 0.6%, O=C1C2C3C=CC(C3)C2C(=O)N1c1cccc(N2C(=O)C3C4C=CC(C4)C3C2=O)n1 (configuration not stated) -1.8%, Cc1ccc(SCCNC(=O)C(CO)(CO)CO)cc1 11.9%, COc1ccc(CN(Cc2cc3ccc(C)cc3[nH]c2=O)Cc2nnnn2C2CCCC2)cc1 -54.8%, Cc1ccc(-c2cc(C(=O)N/N=C\c3cnn(C)c3C)c3ccccc3n2)cc1C -102%, C=CCn1c(SCC(=O)Nc2ccccc2OC)nnc1-c1ccco1 8%, O=C(C1CC1)N1CCN=C1SCc1cccc(C(F)(F)F)c1 3%, CCOCCCNC(=O)C1CCCN1S(=O)(=O)c1ccc(Cl)cc1 (configuration not stated) 8.4%, C#CC(CC)(CC)NC(=O)c1c(C)noc1C 4.5%, O=C(Cc1cccs1)NCc1ccc(F)cc1 -6%, CN1CCN(c2nc3c(c(=O)n(C)c(=O)n3C)n2CC(=O)C23CC4CC(CC(C4)C2)C3)CC1 -54.5%, O=C1/C(=C/c2cccs2)SC(=S)N1c1ccccc1 12.2%, CCN(CC)c1ccc(N2C(=O)/C(=C/c3cccs3)SC2=S)cc1 3.4%, CC(C)N(CCNS(=O)(=O)c1ccc(Cl)cc1)C(C)C 9.6%, O=C(Nc1ccccc1C(F)(F)F)c1ccc(CN2CCC(Cc3ccccc3)CC2)cc1 -22.3%, Cc1nn(-c2ccccc2)c(C)c1/C=N/NC(=O)c1cc(C(C)(C)C)[nH]n1 -32%, Cc1ccc(-c2cc(C(=O)N/N=C/c3c(C)nn(-c4ccccc4)c3C)[nH]n2)cc1 -2.5%, O=c1[nH]c(CSc2nnc(-c3ccncc3)n2Cc2ccco2)nc2ccccc12 -3.5%, N=c1oc2ccc3ccccc3c2cc1-c1nnc2n1CCCCC2 -35.4%, CC1CCC/C(=N/Nc2ccc([N+](=O)[O-])cc2[N+](=O)[O-])C1 (configuration not stated) 21.1%, O=[N+]([O-])c1ccc(C2CCCC/C2=N/OCc2ccc(F)cc2)c([N+](=O)[O-])c1 (configuration not stated) 25.8%, CCN(CC)CCCNC(=O)N[C@@H](Cc1ccccc1)C(=O)O -2.1%, CC(=O)c1c(C(C)=O)c(C)n(-c2ccc(O)cc2)c1C -4.3%, CCCCNC(=O)NC1(C(F)(F)F)Oc2ccccc2O1 -12%, COCC(C)NC(=O)NC1(C(F)(F)F)Oc2ccc(Cl)cc2O1 (configuration not stated) 34.9%, CC(NC(=O)NCc1cccnc1)(C(F)(F)F)C(F)(F)F -6.1%, O=C(NCc1cccnc1)NC1(C(F)(F)F)Oc2ccccc2O1 12.3%, Cc1nccn1S(=O)(=O)c1ccc(Br)cc1Br -1.1%, OC(CC1CC12c1ccccc1-c1ncccc12)(c1ccccc1)c1ccccc1 (configuration not stated) -45%, CCCCn1cc(C(=O)c2cc(Br)ccc2O)cc(C#N)c1=O -1.5%, CCCC1CCc2c(c3ccccc3[nH]c2=O)O1 (configuration not stated) -5%, CC1CCc2c(c3ccccc3[nH]c2=O)O1 (configuration not stated) 9%, Fc1ccc(CSc2nnc(-c3cnccn3)n2Cc2ccco2)cc1 7.7%, CCCCOC(=O)CNc1n[nH]c(=S)[nH]c1=O -1.8%, CCCCOC(=O)C(C)Nc1n[nH]c(=O)[nH]c1=O (configuration not stated) 3.9%, CCN1CCN(Cc2nc3c(c(=O)n(C)c(=O)n3C)n2Cc2cccc3ccccc23)CC1 -34.1%, Cc1ccccc1CN(c1ccc(C(=O)N2CCc3ccccc3C2)cc1)S(C)(=O)=O -40.7%, O=C(c1cccs1)c1coc2ccc(O)c(CN3CCOCC3)c12 -1%, O=c1sc2ccccc2n1CCOc1ccccc1 33.9%, Cc1ccc(OCn2c(=O)sc3ccccc32)cc1 -9%
